IL2 activator: activates IL-2 in a cell-based reporter assay; IL-2 activation reporter assay, cell-based qHTS; stimulated with anti-CD3/CD4/CD28 beads; in transgenic mouse T cells; activation, % (series mostly up to about 46 µM); actives 0.065% (n = 360,000); AID 652025; in the data active = activation above about 50%; inconclusive = mostly about 30% to 49%
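Unstimulated transgenic mouse T cells; 60-min compound exposure; bead-based TCR/CD4/CD28 stimulation; 18 h culture, 37 degrees C; dual fluorescence (EGFP, DsRed) plate cytometry.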
PKM2 act: activators of human pyruvate kinase M2. P14618. Potency, µM (series often up to 57.5 µM), actives largely listed as activators. purified PKM2, Kinase-Glo ATP luminescence, activation; response scale: 0% is enzyme alone, no compound. actives 0.34% (n = 260,000). AID 1631; note: nearly all actives have a fitted effect of over 55% in size
Target sequence (P14618 whole entry, looked up): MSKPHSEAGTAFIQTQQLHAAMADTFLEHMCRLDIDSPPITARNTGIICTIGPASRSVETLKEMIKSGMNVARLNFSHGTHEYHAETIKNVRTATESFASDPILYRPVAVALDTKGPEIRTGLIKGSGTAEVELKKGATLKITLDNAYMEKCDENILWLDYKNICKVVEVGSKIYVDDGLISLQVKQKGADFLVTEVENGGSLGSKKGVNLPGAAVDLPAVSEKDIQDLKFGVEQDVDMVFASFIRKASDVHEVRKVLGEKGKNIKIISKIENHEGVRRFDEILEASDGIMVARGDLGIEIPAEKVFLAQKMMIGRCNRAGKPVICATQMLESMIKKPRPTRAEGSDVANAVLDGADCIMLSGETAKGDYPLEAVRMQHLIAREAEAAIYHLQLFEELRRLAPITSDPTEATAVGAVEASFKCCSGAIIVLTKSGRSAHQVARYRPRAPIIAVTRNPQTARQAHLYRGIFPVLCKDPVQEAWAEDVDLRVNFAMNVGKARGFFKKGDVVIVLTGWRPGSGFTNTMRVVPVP
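hPK-M2, >95% pure; 0.1 mM ADP / 0.5 mM PEP final; imidazole pH7.2 buffer w/ 7 mM MgCl2, 50 mM KCl; 1 h RT; Kinase-Glo lum. Intermediate enzyme activity for dual inhibitor/activator qHTS.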
ClpP mod: qHTS Assay for Activators of ClpP | ATP-dependent Clp protease proteolytic subunit (Bacillus subtilis (strain 168)), P80244 | purified B. subtilis ClpP, FRET peptide cleavage, 20 min | Potency, µM (highest dose often 57.5 µM) | actives 1.9% (n = 340,000) | AID 651965, 2013; active = well fitted falling curve with a large enough effect; inconclusive = small, poorly fitted or top-dose-only effect; inactive = no such curve, though single readings can be large or run the other way; note: the source files actives as falling curves though it sought activators and does not explain the sign; nearly all actives have a fitted effect of over 65% in size
Target sequence (P80244 whole entry, looked up): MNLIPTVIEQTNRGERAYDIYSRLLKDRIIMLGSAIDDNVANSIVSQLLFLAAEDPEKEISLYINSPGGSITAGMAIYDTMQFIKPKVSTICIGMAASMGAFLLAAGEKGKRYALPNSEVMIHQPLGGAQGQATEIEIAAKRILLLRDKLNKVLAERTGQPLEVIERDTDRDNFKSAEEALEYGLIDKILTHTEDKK
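Purified B. subtilis ClpP, 10 microg/mL final in Tris/HCl pH8 with KCl, BSA, glycerol and Tween-20, cleaved an Abz/nitrotyrosine-quenched decapeptide. Fluorescence (ex 320, em 430) was read at 0 and 20 min at room temperature. Delta was normalized to 5.8 microM ADEP and DMSO/no-enzyme controls.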
NPSR antag: blocks cAMP signaling of the human neuropeptide S receptor | Q6W5P4 | actives 1% (n = 220,000) | Potency, µM (top dose mostly 38.3 µM), hits mostly inhibitors | CHO-NPSR cells, cAMP TR-FRET, antagonist mode; note: nearly all actives have a fitted effect of over 50% in size
Each line names hits and unclear results; the compound was inactive in the other large screens. In the library only some 2% were active in any assay of this set; here they are far more common. Unless noted, calls come from the whole dose curve; as a rule, active = well fitted curve in the direction sought with a large enough effect; inconclusive = small, poorly fitted or top-dose-only effect, or another doubt; inactive = no such curve, though single readings can be large; an effect the other way counts as inactive or inconclusive.

O=C(O)C1CCC(Cn2c(SCc3cc(=O)n4cc(Br)ccc4n3)nc3ccsc3c2=O)CC1 (stereo not drawn)	NPSR antag 7.94µM (no result: ClpP mod)
COc1ccc(C(O)c2nc(/C=C/c3ccc(C(F)(F)F)cc3)cs2)cc1 (stereo not drawn)	ClpP mod 25µM (no result: PKM2 act, NPSR antag)
CCOC(=O)N1CCN(CC(O)COc2ccc(CC)cc2)CC1 (stereo not drawn)	none (no result: PKM2 act, NPSR antag)
N#Cc1nc(-c2ccco2)oc1NCc1ccc(F)cc1	ClpP mod 8.91µM
COC(=O)CCC(=O)N1CCc2cc(S(=O)(=O)N3CCc4ccccc43)ccc21	PKM2 act 13µM
COC(=O)c1cc(C(=O)OCC(=O)Nc2ccccc2OC(F)F)cc([N+](=O)[O-])c1	ClpP mod 28.2µM
CCOC(=O)Cc1c(C)nc2cc(-c3ccc(Cl)cc3)[nH]n2c1=O	ClpP mod 28.2µM
CCN(CC)c1ccc2c(Cl)c(Br)c(=O)oc2c1	NPSR antag 3.16µM
COc1ccc(/C=C(\NC(=O)c2ccc(C)cc2)C(=O)N2CCCCC2)cc1	none (no result: PKM2 act, NPSR antag)
COc1ccc2[nH]c(=O)c(CN(CCCN(C)C)C(=O)Nc3ccccc3)cc2c1	ClpP mod inconclusive
C/C(=C\c1ccc(C)o1)C(=O)c1c(C)cc(C)[nH]c1=O	PKM2 act 10µM
CCNc1nc(NCC)nc(OCCOC(=O)Nc2ccccc2)n1	none
COc1ccc(OC)c(NC(=O)C(NS(=O)(=O)c2ccc3c(c2)CCCC(=O)N3)C(C)C)c1 (stereo not drawn)	none (no result: IL2 activator, PKM2 act, NPSR antag)
CCc1cc2cc3c(cc2nc1SCC(=O)Nc1nccs1)OCO3	NPSR antag 10µM
O=C(CN1C(=O)/C(=C/c2ccccc2)SC1=S)N1CCN(CCc2ccccn2)CC1	none (no result: NPSR antag)
COc1nc(-c2ccc(C)cc2)ccc1-c1noc(-c2ccco2)n1	ClpP mod 28µM
Cc1nc(SCC(=O)NCc2ccco2)[nH]c(=O)c1C	none
Cc1ccc(-n2c(-c3ccc(Br)cc3)c[n+]3c2CCc2ccc4cccnc4c2-3)cc1	NPSR antag 10µM
CSc1nc2cc(Oc3cccc(Cl)c3Cl)c(Cl)cc2[nH]1	NPSR antag 13µM
O=S(Cc1ccc(Br)cc1)Cc1nnc(SCc2ccc(Cl)cc2)n1-c1ccccc1 (stereo not drawn)	NPSR antag inconclusive
O=C(Nc1ccc2nn(-c3ccccc3)nc2c1)c1ccc2c(c1)OCCO2	ClpP mod 8.9µM
Nc1[nH]c(=O)[nH]c(=O)c1N=Cc1ccccc1	ClpP mod 28µM (no result: PKM2 act, NPSR antag)
CCOC(=O)c1ccc(NC(=O)C(=O)NCC2CCCO2)cc1 (stereo not drawn)	ClpP mod 32µM
Cn1c(NN)nc2sc3c(c2c1=O)CC(C)(C)OC3	none
COC(=O)c1[nH]c2ccc(C)cc2c1NC(=O)CN1CCN(c2ccccc2)CC1	ClpP mod 22.4µM
CCCc1ccc(Oc2cn[nH]c2-c2ccc(O)c(C)c2O)cc1	NPSR antag 10µM
O=C(Nc1cccnc1)c1cccc(-c2cc3ccccc3oc2=O)c1	none (no result: ClpP mod)
Cc1cc(C)n(-c2nc(NCCO)c3c4c(sc3n2)CCCC4)n1	none
COc1cc2c(cc1NC(=O)Nc1ccccc1)oc1ccccc12	ClpP mod 28µM
Cc1ccsc1/C=N/n1cnc2sc(C)c(C)c2c1=O	ClpP mod 31.6µM
CN(C)CCNc1nc(-c2ccco2)c2c(c1C#N)CC(C)(C)OC2	ClpP mod inconclusive
O=C(CN1CCN(C(=O)c2ccco2)CC1)Nc1ccc(Cl)c(S(=O)(=O)N2CCOCC2)c1	none (no result: ClpP mod)
O=C(Nc1nc(-c2ccc(S(=O)(=O)N3CCOCC3)cc2)cs1)c1ccccc1	none
O=C(NCCNC(=O)Nc1ccc(Cl)cc1)Nc1ccc(Cl)cc1	none (no result: PKM2 act, NPSR antag)
COC(=O)c1c(C#N)c(N)nc2c1CCCC2	ClpP mod 28µM
COc1c(C(=O)Nc2ccc(Br)cn2)ccc2ccccc12	none (no result: PKM2 act, NPSR antag)
CSc1ccccc1-c1nnc(-c2ccc(Cl)cc2Cl)o1	ClpP mod 35.5µM
CCC(=O)Nc1ccc2nc(SCc3ccc(C)cc3)sc2c1	none (no result: IL2 activator, PKM2 act, NPSR antag)
COC(=O)CCC(=O)NC(=S)Nc1c(C)cccc1C	none
CCc1cc2c(NCCC(=O)O)nc(C)nc2s1	ClpP mod 28µM
CCc1cccc(CC)c1NC(=O)NC1CCCCC1	none
COc1cc(C(=O)Nc2ccc(Oc3ncnc4sc(-c5ccccc5)cc34)cc2)cc(OC)c1OC	none
CC(=O)n1cc(C(C[N+](=O)[O-])SCCN)c2ccccc21 (stereo not drawn)	NPSR antag 10µM
O=C1CC(c2nnc(Cc3c(F)cccc3Cl)o2)CN1c1ccccc1 (stereo not drawn)	none (no result: IL2 activator, PKM2 act, NPSR antag)
CCOc1ccc(CCNC(=O)CCc2nc(-c3ccc(C)cc3)no2)cc1OCC	none
CCOC(=O)c1ccc(NC(=O)c2ccc3c(c2)c(C)c(C)n3Cc2ccc(F)cc2)cc1	ClpP mod 18µM (no result: IL2 activator, PKM2 act, NPSR antag)
O=c1cc(-c2ccccc2)oc2ccccc12	none (no result: PKM2 act, NPSR antag)
COc1cccc(CNC(=O)[C@@H]2CCCN2C(=O)[C@H]2CCCCN2C(=O)c2cccc3ccccc23)c1	none (no result: PKM2 act, NPSR antag)
COCc1cc(C)nc(NCCc2ccccc2)c1C#N	ClpP mod 3.55µM
CCNc1nc(NCC)nc(OCCOC(=O)c2ccccc2)n1	PKM2 act 14.1µM
Nc1cc(C(=O)O)ccc1Nc1ccccc1	ClpP mod 10µM
O=C1C(=O)N(CCCc2ccccc2)c2ccccc21	PKM2 act inconclusive (no result: NPSR antag)
CCN(CC)CCCNc1nc2cc(OC)c(OC)cc2c2nc(-c3ccccc3)nn12	ClpP mod 32µM
C/C(CC(=O)Nc1cccc2c1CCCC2)=N\NC(=O)c1ccccc1N	ClpP mod 28µM
C[C@H](CO)N1C[C@H](C)[C@H](CN(C)Cc2ccc(C(=O)O)cc2)OCc2ccccc2-c2c(n(C)c3ccccc23)C1=O	none (no result: PKM2 act, NPSR antag)
Cc1c(CCO)c(=O)n(-c2ccccc2)n1S(=O)(=O)c1ccc([N+](=O)[O-])cc1	none (no result: ClpP mod)
Oc1ccccc1-c1nc(-c2cccs2)c(-c2cccs2)[nH]1	ClpP mod 14µM (no result: IL2 activator, PKM2 act, NPSR antag)
O=C(NC1CCCCC1)N(CCN1CCCC1)Cc1cc2cc3c(cc2[nH]c1=O)OCCO3	ClpP mod 35µM
COC(=O)[C@@]1(Cc2ccc(F)cc2)[C@H]2c3cc(C(=O)N4CCCC4)n(Cc4ccc(C)o4)c3C[C@H]2CN1C(=O)c1ccccc1	PKM2 act 12.6µM (no result: NPSR antag)
Cc1cn2c(=O)c(S(=O)(=O)NCc3ccccc3Cl)c(C)nc2s1	ClpP mod 16µM (no result: IL2 activator, PKM2 act, NPSR antag)
CCc1ccccc1NC(=O)CN(c1ccccc1)S(=O)(=O)c1ccsc1C(=O)OC	none (no result: IL2 activator, PKM2 act, NPSR antag)
CN(C(=O)COc1ccc2ccc(=O)oc2c1)C1CCS(=O)(=O)C1 (stereo not drawn)	none (no result: PKM2 act, NPSR antag)
CCN(CC)CCCN(Cc1cc2cc3c(cc2[nH]c1=O)OCCO3)C(=O)Nc1ccc(F)cc1	ClpP mod 28µM
N#Cc1nc(-c2ccc(F)cc2)oc1NCCN1CCOCC1	none
CCN(CC)CCNC(=O)c1ccc2c(c1)NC(=O)C(CS(=O)(=O)Cc1cccc(Br)c1)N2 (stereo not drawn)	ClpP mod 7.9µM (no result: IL2 activator, PKM2 act, NPSR antag)
Cc1nc2c(C(=O)N3CCOCC3)cnn2c(C)c1Cc1cccc(Cl)c1	none (no result: IL2 activator, ClpP mod)
